In the library only some 11% were active in any assay of this set; here they are far more common.
PNC assembly inh – inhibitors of perinucleolar compartment assembly; PC3M PTB-GFP, PNC prevalence imaging, 16 h; hits give low values; activity change (PNC), negative = inhibition, % at 10 µM; 140,000 tested, 3.1% active; AID 2417;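 active means readout at or below -70, meaning at least 70% loss of cells showing the perinucleolar compartment, a nuclear body marking cancer cells; inconclusive means readout between -30 and a set limit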;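 further: plate controls were DMSO wells for no effect and camptothecin positive control wells for full effect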
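Compounds are pinned in duplicate onto adhered PC3M cells stably expressing GFP-tagged PTB and incubated 16 h at 37 C. Cells are then fixed, nuclei stained with Hoechst, and PNC-positive cells counted.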
HPGD block – inhibitors of human 15-hydroxyprostaglandin dehydrogenase (HPGD); AID 894; Potency, µM, without a hit: top-dose activity change, negative = inhibition, usual class: inhibitors; P15428; 150,000 tested, 4.3% active; purified HPGD, NADH fluorescence kinetic, PGE2 substrate; further: potency means the concentration at half of the fitted maximal effect
Target sequence (P15428 whole entry, looked up): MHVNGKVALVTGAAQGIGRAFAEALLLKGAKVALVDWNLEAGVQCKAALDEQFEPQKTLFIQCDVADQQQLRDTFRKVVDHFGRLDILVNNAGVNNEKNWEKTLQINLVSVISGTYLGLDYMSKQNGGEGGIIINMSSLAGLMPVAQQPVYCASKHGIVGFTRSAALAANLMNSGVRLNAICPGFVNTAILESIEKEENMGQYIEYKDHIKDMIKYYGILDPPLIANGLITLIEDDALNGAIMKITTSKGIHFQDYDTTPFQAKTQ
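NADH formation kinetics: reaction with 30 uM PGE2 and 1 mM NAD+ (final), 20 nM enzyme, Tris-HCl pH 8 with Tween 20, after 15 min compound preincubation at room temperature. Fluorescence change, last versus first of five reads.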
ALDH1A1 inh – ALDH1A1 (human) enzyme inhibition; P00352; Purified ALDH1A1, NADH fluorescence, propionaldehyde substrate; Potency, µM (highest dose often 75.3 µM), for inactives: top-dose activity, negative = inhibition, usual class: inhibitors; 220,000 tested, 7.3% active; AID 1030;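 further: potency means the concentration at half of the fitted maximal effect; plate controls were no enzyme wells and a reference inhibitor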
* marks the source's active call; other numbers are inactive results; ? = inconclusive; · = not tested or not shown; [ ] = another dose, or the depositor's remark. Unless noted, the call rests on the fitted dose curve; in most records, active means well fitted inhibition curve with a large enough effect (not every such curve was filed as active); inconclusive means small, poorly fitted or top-dose-only effect, or another doubt; inactive means no such curve, though single readings can be large or run the other way. Unless noted, on the % scale 0 is the no-effect control and ±100 the full control effect.

SMILES	PNC assembly inh	HPGD block	ALDH1A1 inh
Cc1ccn2c(C=O)c(-c3ccc(F)cc3)c(C=O)c2c1	·	·	13µM*
O=C(CSc1ccc(-c2ccc(F)cc2)nn1)N1CCCCC1	-7	16µM*	-12%
COc1ccc(S(=O)(=O)N(C)CC(=O)Nc2ccccc2OC)cc1C	?	-2%	-2%
S=C(NCC1COc2ccccc2O1)Nc1ccccc1 (stereo not drawn)	·	·	-9%
CCn1c(SCC(=O)N/N=C(\C)c2ccncc2)nnc1-c1ccc(C)cc1	·	·	20µM*
CCc1nnc(NC(=O)C2CCN(S(=O)(=O)Cc3ccccc3)CC2)s1	-100*	-8%	-1%
O=C(OCCN=C1NS(=O)(=O)c2ccccc21)C1CC(=O)N(c2ccc3ccccc3c2)C1 (stereo not drawn)	-16	-9%	?
Cc1cc(NC(=O)c2c(-c3ccccc3Cl)noc2C)no1	47	-10%	6%
CCOC(=O)c1ccccc1NC(=O)c1ccc(NS(C)(=O)=O)cc1	-24	16µM*	?
O=[N+]([O-])c1ccc(-c2nc(-c3ccc(F)cc3)c(-c3ccncc3)[nH]2)cc1	·	-28%	?
CCOC(=O)c1c(-c2ccsc2)csc1N	0	-10%	-9%
N#Cc1ccc(CN2CC[C@@]3(CCCN(C(=O)c4ccco4)C3)C2)cc1	·	-3%	14µM*
Cc1ncsc1CCOC(=O)c1ccc(Cl)cc1	·	·	2%
CC(C)(C)OC(=O)N1CCN(C(=O)[C@H](Cc2ccc(O)cc2)n2cc(CCO)nn2)CC1	·	·	-9%
COc1cc(CCC(O)CC(=O)CCc2ccccc2)ccc1O (stereo not drawn)	·	·	0%
COCCn1c(SCC(=O)Nc2ccc(Cl)cn2)nnc1-c1ccncc1	·	·	5%
CCNC(=O)CC1C(=O)N(CC)C(=S)N1NC(=O)c1cccnc1 (stereo not drawn)	·	·	-1%
CCCCC/C=C\C[C@@H]1O[C@H]1/C=C/C(O)C/C=C\CCCC(=O)O (stereo partly drawn)	·	-3%	3%
O=C(N/N=C\c1ccc2c(c1)CCC2)c1ccccc1O	·	-8%	2%[13.5 µM]
CCNc1ccccc1	·	-3%	9%
CCn1c(SCC(=O)Nc2cccc(C)c2)nc2c(c1=O)SC(C)C2 (stereo not drawn)	8	-22%	20µM*
CCn1c(O)c(/C=N/N=C2CCCC2)c2ccc(C3=NNC(=O)CC3)cc21	-18	16µM*	?
COc1ccc2[nH]c(C)c(CN3CCCCC3)c(=O)c2c1	8	-24%	?
Cc1ccc(-c2nc3ccccc3[nH]2)cc1NC(=O)/C=C/c1ccco1	55	-19%	13µM*
COc1ccccc1NC(=O)C1CC(=O)N(c2ccc(F)cc2)C1 (stereo not drawn)	?	3%	6%
SMILES	PNC assembly inh	HPGD block	ALDH1A1 inh
O=C(c1nc2ccccn2c1CNCCCn1nnc2ccccc21)N1CCOCC1	·	·	-4%
COc1cc(-c2nnc(SCc3cc(=O)oc4cc(O)c(O)cc34)o2)cc(OC)c1OC	-7	7.9µM*	?
C/C(=N\NC(=O)c1ccc(NS(=O)(=O)c2cccs2)cc1)c1ccc(Cl)cc1	-89*	-9%	-6%
CC(C)CC(=O)NC(=S)Nc1ccccc1F	-15	20µM*	-4%
Cn1c(Cn2cnc3ccccc32)nnc1SCC(=O)CC(=O)Nc1ccccc1	35	-3%	-1%
Cc1ccc(C(=O)Oc2cc(C)n(C)c(=O)c2)cc1	-30	-7%	1%
Nc1c(C(=O)NCc2cccnc2)sc(=S)n1-c1ccccc1	-13	14µM*	8.9µM*
C/C(N)=C(/C#N)C(=O)CSc1nnc(Nc2c(C)cccc2C)s1	?	-17%	?
CC1=CC(C)(C)Nc2ccc(OS(=O)(=O)c3ccc(C)cc3)cc21	-15	?	1.1µM*
C=CCN(CC=C)C(=O)c1ccc(OC2CCN(Cc3ccccn3)CC2)cc1	·	·	2%
Cc1ccc2nc(SCC(=O)Nc3nnc(SCC(N)=O)s3)[nH]c2c1	-18	-5%	6%
CCOC(=O)N1CCN(C(=O)c2ccc(OC(C)=O)cc2)CC1	·	·	-3%
CN1CCN(C(=O)CN(CCc2ccccc2)S(C)(=O)=O)CC1	64	-1%	-1%
Cc1ccc2[nH]c(=O)c(CN(Cc3ccccc3Cl)C(=O)N3CCOCC3)cc2c1	65	-5%	?
O=C1CSC(=Nc2ccc(Cl)cc2)N1Cc1cccnc1	·	·	-11%
O=C(O)C1C2C=CC(C2)C1C(=O)NC(c1ccccc1)c1ccccc1 (stereo not drawn)	?	-5%	1%
Cn1c(=O)c2c(nc(SCC(=O)Nc3ccccc3)n2C)n(C)c1=O	10	-13%	9%
CCOC(=O)NC1(Nc2ccc(Cl)cn2)Oc2ccccc2O1	-20	-9%	13µM*
COc1c(CO)cc(CO)cc(CO)c1=O	·	-3%	-3%
Cc1sc(NC(=O)c2cc(-c3ccccc3)nc3ccccc23)c(C(N)=O)c1C	?	-9%	8%
O=C(CN1CCN(c2ccccn2)CC1)Nc1cccc(S(=O)(=O)N2CCCC2)c1	·	·	0%
Cc1ccc(NC(=O)c2cc(NC(=O)c3ccccc3C(=O)O)ccc2N2CCCCC2)cc1	·	·	-9%
COc1ccc(/C=N\NS(=O)(=O)c2ccc(C)cc2)cc1COc1ccccc1[N+](=O)[O-]	2	-22%	?
Cc1ccc(C(=O)C2CCN(CC(=O)Nc3ccc(N(C)C)cc3)CC2)cc1	?	-9%	?
Cc1ccccc1NC(=S)NC(NC(=O)c1ccco1)C(Cl)(Cl)Cl (stereo not drawn)	-120*	-16%	9.5µM*
SMILES	PNC assembly inh	HPGD block	ALDH1A1 inh
COc1ccc(C(=O)Nc2ccc(C3CC3(Cl)Cl)cc2)cc1 (stereo not drawn)	·	·	15%
Cc1ccc(NC(=O)CSc2nc(N)c3c4c(sc3n2)CSC(C)(C)C4)cc1	-93*	-29%	-11%
Cc1cccc(-n2c(-c3csc(C(C)C)c3)n[nH]c2=S)c1	16	?	16µM*
CC(C)(C)C(=O)Nc1nc(C2CCCN2S(=O)(=O)c2ccc(Cl)cc2)cs1 (stereo not drawn)	13	-19%	3%
COc1cc(NC(=S)N2CCCCC2C)c(OC)cc1Cl (stereo not drawn)	·	·	2%
O=C1C2C3c4ccccc4C(c4ccccc43)C2C(=O)N1Cc1ccco1 (stereo not drawn)	-6	·	-6%
CC(C)Sc1nnc(CNC(=O)C23CC4CC(CC(C4)C2)C3)n1C1CCCCC1	-28	-1%	4%
CC(C)OC(=O)Nc1ccc(Oc2c(F)c(F)c(F)c(F)c2F)cc1	18	-8%	6%
Clc1ccc2nc(CN3CCCc4ccccc43)cn2c1	-26	-9%	?
Cc1cc2cc(C#N)c(N3CCN(S(C)(=O)=O)CC3)nc2cc1C	-8	?	?
OCc1c(Cl)nc2ccccn12	·	·	7%
NC(=O)c1nsc(C(=O)N(CC(=O)NCc2ccc3c(c2)OCO3)C2CCCC2)c1N	-8	?	?
C=CCOC(=O)C(=O)/C=C/c1csc2ccccc12	·	·	10µM*
COc1ccc(NC(=O)c2ccc(C)cc2Cl)c([N+](=O)[O-])c1	18	-15%	4%
Nc1cccn2c(-c3ccc(Cl)cc3)cnc12	·	·	28µM*
CCC(=O)NC(c1ccccc1OC)c1ccc2cccnc2c1O (stereo not drawn)	-100*	-11%	0%
